Shown are actives, neighbours in structure and some others; about 11% of the full set was active somewhere.
G9a block = blocks human histone lysine methyltransferase G9a | Q96KQ7 | G9a H3K9 monomethylation, AlphaScreen, 2 h | Potency, µM (highest dose often 102 µM), without a hit: at the highest dose activity, negative = inhibition, usual class: inhibitors | 350,000 compounds, 8.8% hits; also: % is scaled to controls: 0 for no effect and ±100 for the full control effect; nearly all actives have a fitted effect of over 75% in size
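Using a bead-based AlphaScreen, monomethylated H3K9 product from 2 h room-temperature reactions (G9a 20 nM, peptide 500 nM, SAM 20 uM) was detected with 0.5 ug/mL rabbit anti-H3K9me1 antibody.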
PLK1 PBD inh = blocks phosphopeptide binding to human PLK1 polo-box domain; 360,000 compounds, 2.8% hits; Plk1 PBD binding of FITC phosphopeptide, fluorescence polarization; P53350; Potency, µM, inactives show max response, negative = inhibition, most hits filed as inhibitors; also: series mostly up to about 57 µM; % is scaled to controls: 0 for no effect and ±100 for the full control effect; nearly all actives have a fitted effect of over 65% in size
VDR inhibitor = blocks the human vitamin D receptor; 400,000 compounds, 0.93% hits; Potency, µM, for the others: max response, negative = inhibition, hits mostly inhibitors; P11473; VDR-SRC2-3 peptide fluorescence polarization, 2 h; also: % is scaled to controls: 0 for no effect and ±100 for the full control effect
Target sequence (P11473 whole entry, looked up): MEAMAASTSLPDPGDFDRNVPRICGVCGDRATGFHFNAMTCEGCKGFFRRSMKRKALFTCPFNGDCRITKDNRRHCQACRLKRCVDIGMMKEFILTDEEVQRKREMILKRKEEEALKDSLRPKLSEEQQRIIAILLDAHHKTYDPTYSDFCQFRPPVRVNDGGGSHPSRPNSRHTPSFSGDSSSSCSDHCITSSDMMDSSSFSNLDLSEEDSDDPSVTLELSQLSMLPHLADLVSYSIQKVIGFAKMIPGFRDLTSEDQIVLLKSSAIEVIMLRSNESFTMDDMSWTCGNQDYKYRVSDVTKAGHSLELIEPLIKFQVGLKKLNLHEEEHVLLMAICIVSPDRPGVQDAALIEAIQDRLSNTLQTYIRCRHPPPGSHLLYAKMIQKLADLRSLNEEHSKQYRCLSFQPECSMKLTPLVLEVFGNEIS
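Measured by FP: displacement of SRC2-3 coactivator peptide from VDR by library compounds, following a two-hour ambient incubation.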
BAZ2B block = blocks human BAZ2B; Q9UIF8; AlphaScreen BAZ2B-H3K14Ac peptide displacement; 360,000 compounds, 4.4% hits; AID 504333; Potency, µM (doses to about 114 µM), for inactives: top-dose activity change, negative = inhibition, most hits filed as inhibitors; also: % is scaled to controls: 0 for no effect and ±100 for the full control effect; nearly all actives have a fitted effect of over 60% in size
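BAZ2B (50 nM) with biotin-H3(5-23)K14Ac peptide (50 nM) in PBS pH 7.4, 0.01% Tween-20, preformed 30 min, then compound 30 min at room temperature; top concentration 110uM. AlphaScreen streptavidin donor/nickel chelate acceptor beads (10 ug/mL final), 20 min dark, signal read.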
HP1b chromo inh = HP1-beta chromodomain-methylated histone interaction inhibition. P83916. AlphaScreen HP1-beta / biotin-H3K9me3 peptide binding. Potency, µM (doses to about 114 µM), for the others: at the top dose activity change, negative = inhibition, usual class: inhibitors. 390,000 compounds, 0.56% hits; also: nearly all actives have a fitted effect of over 70% in size
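AlphaScreen: HP1-beta (50 nM) preformed 30 min with biotin-H3(1-18)K9me3 peptide (50 nM) in PBS pH 7.4, 0.01% Tween-20. Compound added for 30 min at RT, then streptavidin donor/nickel chelate acceptor beads (10 ug/mL) for 30 min.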
JMJD2A Tudor inh = blocks the human JMJD2A Tudor domain. O75164. AlphaScreen JMJD2A-Tudor / H3K4me3 peptide binding. Potency, µM (series often up to 114 µM), without a hit: at the top dose activity change, negative = inhibition, most hits filed as inhibitors. 390,000 compounds, 4.4% hits; also: % is scaled to controls: 0 for no effect and ±100 for the full control effect; nearly all actives have a fitted effect of over 50% in size
* = called active by the depositor; [ ] = dose if it differs, or a comment. Calls follow the shape of the dose curve; as a rule, active = well fitted curve in the direction sought with a large enough effect; inconclusive = small, poorly fitted or top-dose-only effect, or another doubt; inactive = no such curve, though single readings can be large; an effect the other way counts as inactive or inconclusive. Potency is read from the fitted curve at half-maximal effect.

Screening Cc1ccc2nc(-c3ccc(C)o3)c(Nc3ccc4c(c3)OCO4)n2c1 returned VDR inhibitor 4%, HP1b chromo inh 19% and JMJD2A Tudor inh -26%.
COc1ccc(Cc2nnc(NC(=O)C3CCN(C(=O)c4ccco4)CC3)s2)cc1 was read as G9a block 79µM*, PLK1 PBD inh -8%, VDR inhibitor -10%, BAZ2B block -3%, HP1b chromo inh -14% and JMJD2A Tudor inh -17%.
For O=C(CN(C1CCCCC1)S(=O)(=O)c1ccccc1)NCC1CCCO1 (stereo not drawn) the results were G9a block -13%, PLK1 PBD inh -1%, VDR inhibitor -3%, BAZ2B block 4%, HP1b chromo inh 25% and JMJD2A Tudor inh 7%.
Screening Cc1cc(S(=O)(=O)Nc2ccc(N3CCOCC3)cc2)ccc1Br returned G9a block 40µM*, PLK1 PBD inh -5%, VDR inhibitor -2%, BAZ2B block inconclusive, HP1b chromo inh 0% and JMJD2A Tudor inh inconclusive.
Screening COc1ccc(C(C2C(=O)CC(C)(C)CC2=O)C2C(=O)CC(C)(C)CC2=O)cc1 returned G9a block 45µM*, PLK1 PBD inh 9.5µM*, VDR inhibitor 56µM*, BAZ2B block -16%, HP1b chromo inh 58% and JMJD2A Tudor inh -17%.
`CCOC(=O)COc1ccc(S(=O)(=O)N2CCN(c3ccccc3F)CC2)cc1` gave G9a block -3%[12.7 µM], PLK1 PBD inh 4%, VDR inhibitor 9%, BAZ2B block 8%, HP1b chromo inh 27% and JMJD2A Tudor inh 1%.
`CN(C)c1cc(-c2ccc(Cl)cc2Cl)oc(=O)c1Cl` gave PLK1 PBD inh -18%, VDR inhibitor -1%, BAZ2B block 89µM*, HP1b chromo inh 18% and JMJD2A Tudor inh -9%.
For CC(=O)NC(c1cc(Cl)c2ccccc2c1O)C(C)C (stereo not drawn) the results were G9a block -13%[0.501 µM], VDR inhibitor -3%, BAZ2B block -3%, HP1b chromo inh 47% and JMJD2A Tudor inh -7%.
`O=C(Nc1nccs1)C1CCCN(S(=O)(=O)c2cccnc2)C1` (stereo not drawn) gave G9a block -11%, PLK1 PBD inh 21µM*, VDR inhibitor -26%, BAZ2B block -6%, HP1b chromo inh 13% and JMJD2A Tudor inh inconclusive.
NC(=O)C1CCN(C(=O)CSc2ccsc2[N+](=O)[O-])CC1 was read as G9a block inconclusive, PLK1 PBD inh -17%, VDR inhibitor -18%, BAZ2B block -21%, HP1b chromo inh 23% and JMJD2A Tudor inh -22%.
For Cc1ccccc1C(=O)NNC1=NCCC1 the results were G9a block 2µM*, PLK1 PBD inh 0%, VDR inhibitor -8%, BAZ2B block inconclusive, HP1b chromo inh -13% and JMJD2A Tudor inh 1.6µM*.
For Cc1ccc(-n2c(-c3ccncc3)n[nH]c2=S)cc1 the results were G9a block 8.9µM*, PLK1 PBD inh 0%, VDR inhibitor -2%, BAZ2B block -2%, HP1b chromo inh 5% and JMJD2A Tudor inh 22µM*.
For COCCCn1c(=O)c2ccccc2n(Cc2cc(C(=O)OC)ccc2OC)c1=O the results were PLK1 PBD inh -5%, VDR inhibitor -19%, BAZ2B block -9%, HP1b chromo inh 24% and JMJD2A Tudor inh inconclusive.
Screening COCc1nnc(NC(=O)C2CCN(C(=O)c3ccccc3)CC2)s1 returned VDR inhibitor 2%, HP1b chromo inh 15% and JMJD2A Tudor inh -13%.
`O=C1/C(=C/c2cccnc2)CC/C1=C\c1cccnc1` gave G9a block -47%, PLK1 PBD inh -12%, VDR inhibitor -5%, HP1b chromo inh 42% and JMJD2A Tudor inh -4%.
`COc1ccc(C2=CC(=O)C[C@H](c3ccc(OC)cc3)C2)cc1` gave G9a block 10%[2.33 µM], PLK1 PBD inh 5%, VDR inhibitor -11%, BAZ2B block 5%, HP1b chromo inh 57% and JMJD2A Tudor inh -9%.

Source: PubChem (National Center for Advancing Translational Sciences (NCATS))
